What was measured:
Assay in all cases: PBM; 200 nM protein, PBS
Conditions in all cases: dsDNA, one strand shown
[1] = biological target: HESX1 (Homo sapiens, UniProt Q9UBX0 95-180, R165K)
[2] = biological target: SHOX (Homo sapiens, UniProt O15266 103-189)
[3] = biological target: ALX4 (Homo sapiens, UniProt Q9H161 200-286)
[4] = biological target: PRRX1 (Homo sapiens, UniProt P54821 80-166, F113S)
[5] = biological target: ALX4 (Homo sapiens, UniProt Q9H161 200-286, Q225E)
[6] = biological target: HESX1 (Homo sapiens, UniProt Q9UBX0 95-180)
[7] = biological target: MSX2 (Homo sapiens, UniProt P35548 130-214, R199I)
[8] = biological target: ALX1 (Homo sapiens, UniProt Q15699 118-204, L144V)
[9] = biological target: SHOX (Homo sapiens, UniProt O15266 103-189, R173C)
[10] = biological target: ALX1 (Homo sapiens, UniProt Q15699 118-204, L144R)
[11] = biological target: PROP1 (Homo sapiens, UniProt O75360 56-141)
[12] = biological target: HESX1 (Homo sapiens, UniProt Q9UBX0 95-180, R109Q)
[13] = biological target: PROP1 (Homo sapiens, UniProt O75360 56-141, R99H)
[14] = biological target: ALX3 (Homo sapiens, UniProt O95076 139-225, L168Q)
[15] = biological target: HESX1 (Homo sapiens, UniProt Q9UBX0 95-180, P111T)
[16] = biological target: PROP1 (Homo sapiens, UniProt O75360 56-141, F88S)
[17] = biological target: MSX2 (Homo sapiens, UniProt P35548 130-214, F161Y)
[18] = biological target: HESX1 (Homo sapiens, UniProt Q9UBX0 95-180, F115L)
[19] = biological target: ALX1 (Homo sapiens, UniProt Q15699 118-204)
[20] = biological target: PRRX1 (Homo sapiens, UniProt P54821 80-166)
Sequence of PRRX1 (Homo sapiens, UniProt P54821 80-166) (P54821 80-166): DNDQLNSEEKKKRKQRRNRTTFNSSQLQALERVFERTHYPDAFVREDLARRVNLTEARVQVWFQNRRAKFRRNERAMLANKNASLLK

Sequence of HESX1 (Homo sapiens, UniProt Q9UBX0 95-180, R109Q) (Q9UBX0 95-180 R109Q): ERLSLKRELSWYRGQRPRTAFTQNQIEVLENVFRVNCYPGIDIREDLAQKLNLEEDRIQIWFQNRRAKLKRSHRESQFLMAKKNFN
Sequence of HESX1 (Homo sapiens, UniProt Q9UBX0 95-180) (Q9UBX0 95-180): as the sequence (Q9UBX0 95-180 R109Q) above, with Q15R counted along it
Sequence of HESX1 (Homo sapiens, UniProt Q9UBX0 95-180, R165K) (Q9UBX0 95-180 R165K): as the sequence (Q9UBX0 95-180 R109Q) above, with Q15R, R71K counted along it
Sequence of HESX1 (Homo sapiens, UniProt Q9UBX0 95-180, P111T) (Q9UBX0 95-180 P111T): as the sequence (Q9UBX0 95-180 R109Q) above, with Q15R, P17T counted along it
Sequence of HESX1 (Homo sapiens, UniProt Q9UBX0 95-180, F115L) (Q9UBX0 95-180 F115L): as the sequence (Q9UBX0 95-180 R109Q) above, with Q15R, F21L counted along it
Sequence of MSX2 (Homo sapiens, UniProt P35548 130-214, F161Y) (P35548 130-214 F161Y): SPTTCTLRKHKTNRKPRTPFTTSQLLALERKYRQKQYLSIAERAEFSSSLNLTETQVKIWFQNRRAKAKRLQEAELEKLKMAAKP
Sequence of MSX2 (Homo sapiens, UniProt P35548 130-214, R199I) (P35548 130-214 R199I): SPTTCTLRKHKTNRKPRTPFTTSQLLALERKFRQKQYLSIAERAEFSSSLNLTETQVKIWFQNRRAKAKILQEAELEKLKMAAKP
Sequence of ALX4 (Homo sapiens, UniProt Q9H161 200-286) (Q9H161 200-286): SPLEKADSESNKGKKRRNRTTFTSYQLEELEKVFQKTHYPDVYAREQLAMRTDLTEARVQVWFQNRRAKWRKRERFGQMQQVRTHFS
Sequence of SHOX (Homo sapiens, UniProt O15266 103-189) (O15266 103-189): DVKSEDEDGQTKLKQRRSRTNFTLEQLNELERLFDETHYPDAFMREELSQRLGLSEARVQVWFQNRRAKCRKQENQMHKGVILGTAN
Sequence of PROP1 (Homo sapiens, UniProt O75360 56-141, F88S) (O75360 56-141 F88S): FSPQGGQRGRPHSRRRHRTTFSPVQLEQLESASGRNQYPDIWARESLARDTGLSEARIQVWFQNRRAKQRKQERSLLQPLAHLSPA
Sequence of PROP1 (Homo sapiens, UniProt O75360 56-141) (O75360 56-141): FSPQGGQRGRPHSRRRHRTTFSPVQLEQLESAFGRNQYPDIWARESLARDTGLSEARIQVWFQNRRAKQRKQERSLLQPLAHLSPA
Sequence of SHOX (Homo sapiens, UniProt O15266 103-189, R173C) (O15266 103-189 R173C): as the sequence (O15266 103-189) above, with R71C counted along it
Sequence of ALX4 (Homo sapiens, UniProt Q9H161 200-286, Q225E) (Q9H161 200-286 Q225E): as the sequence (Q9H161 200-286) above, with Q26E counted along it
Sequence of ALX1 (Homo sapiens, UniProt Q15699 118-204, L144V) (Q15699 118-204 L144V): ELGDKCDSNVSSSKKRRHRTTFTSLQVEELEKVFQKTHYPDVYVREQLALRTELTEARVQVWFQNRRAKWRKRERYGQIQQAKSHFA
Sequence of PRRX1 (Homo sapiens, UniProt P54821 80-166, F113S) (P54821 80-166 F113S): as the sequence (P54821 80-166) above, with F34S counted along it
Sequence of ALX1 (Homo sapiens, UniProt Q15699 118-204) (Q15699 118-204): as the sequence (Q15699 118-204 L144V) above, with V27L counted along it
Sequence of ALX1 (Homo sapiens, UniProt Q15699 118-204, L144R) (Q15699 118-204 L144R): as the sequence (Q15699 118-204 L144V) above, with V27R counted along it
Sequence of ALX3 (O95076 139-225 L168Q): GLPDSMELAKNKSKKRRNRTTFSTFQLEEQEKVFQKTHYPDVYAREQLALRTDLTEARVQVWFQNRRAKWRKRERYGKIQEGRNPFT
Sequence of PROP1 (Homo sapiens, UniProt O75360 56-141, R99H) (O75360 56-141 R99H): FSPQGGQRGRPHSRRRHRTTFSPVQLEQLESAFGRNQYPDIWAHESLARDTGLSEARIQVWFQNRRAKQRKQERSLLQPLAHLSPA

AATTAAAT
binding signal [1]: 11.5 upbm affinity estimate (log intensity, higher = more binding, comparable within an allelic series)
binding signal [2]: 11.5 upbm affinity estimate (log intensity, higher = more binding, comparable within an allelic series)
binding signal [3]: 13.9 upbm affinity estimate (log intensity, higher = more binding, comparable within an allelic series)
binding signal [4]: 11.3 upbm affinity estimate (log intensity, higher = more binding, comparable within an allelic series)
binding signal [5]: 13.1 upbm affinity estimate (log intensity, higher = more binding, comparable within an allelic series)
binding signal [6]: 11.6 upbm affinity estimate (log intensity, higher = more binding, comparable within an allelic series)
binding signal [7]: 12.4 upbm affinity estimate (log intensity, higher = more binding, comparable within an allelic series)
binding signal [8]: 11.5 upbm affinity estimate (log intensity, higher = more binding, comparable within an allelic series)
binding signal [9]: 9.35 upbm affinity estimate (log intensity, higher = more binding, comparable within an allelic series)
binding signal [10]: 11.3 upbm affinity estimate (log intensity, higher = more binding, comparable within an allelic series)
binding signal [11]: 11.6 upbm affinity estimate (log intensity, higher = more binding, comparable within an allelic series)
binding signal [12]: 8.88 upbm affinity estimate (log intensity, higher = more binding, comparable within an allelic series)
binding signal [13]: 11.4 upbm affinity estimate (log intensity, higher = more binding, comparable within an allelic series)
binding signal [14]: 10.5 upbm affinity estimate (log intensity, higher = more binding, comparable within an allelic series)
binding signal [15]: 10.3 upbm affinity estimate (log intensity, higher = more binding, comparable within an allelic series)
binding signal [16]: 7.81 upbm affinity estimate (log intensity, higher = more binding, comparable within an allelic series)
binding signal [17]: 13.1 upbm affinity estimate (log intensity, higher = more binding, comparable within an allelic series)
binding signal [18]: 7.97 upbm affinity estimate (log intensity, higher = more binding, comparable within an allelic series)
binding signal [19]: 12.2 upbm affinity estimate (log intensity, higher = more binding, comparable within an allelic series)
binding signal [20]: 13.4 upbm affinity estimate (log intensity, higher = more binding, comparable within an allelic series)

CGATTATC
binding signal [1]: 8.23 upbm affinity estimate (log intensity, higher = more binding, comparable within an allelic series)
binding signal [6]: 8.64 upbm affinity estimate (log intensity, higher = more binding, comparable within an allelic series)
binding signal [18]: 6.88 upbm affinity estimate (log intensity, higher = more binding, comparable within an allelic series)

CGCGTAGC
binding signal [1]: 6.51 upbm affinity estimate (log intensity, higher = more binding, comparable within an allelic series)
binding signal [6]: 6.55 upbm affinity estimate (log intensity, higher = more binding, comparable within an allelic series)
binding signal [12]: 6.51 upbm affinity estimate (log intensity, higher = more binding, comparable within an allelic series)
binding signal [15]: 6.44 upbm affinity estimate (log intensity, higher = more binding, comparable within an allelic series)
binding signal [18]: 6.54 upbm affinity estimate (log intensity, higher = more binding, comparable within an allelic series)

CGGGCCCG
binding signal [1]: 6.56 upbm affinity estimate (log intensity, higher = more binding, comparable within an allelic series)
binding signal [6]: 6.74 upbm affinity estimate (log intensity, higher = more binding, comparable within an allelic series)
binding signal [12]: 6.76 upbm affinity estimate (log intensity, higher = more binding, comparable within an allelic series)
binding signal [15]: 6.72 upbm affinity estimate (log intensity, higher = more binding, comparable within an allelic series)
binding signal [18]: 6.55 upbm affinity estimate (log intensity, higher = more binding, comparable within an allelic series)

CCGTAGGC
binding signal [1]: 6.41 upbm affinity estimate (log intensity, higher = more binding, comparable within an allelic series)
binding signal [6]: 6.44 upbm affinity estimate (log intensity, higher = more binding, comparable within an allelic series)
binding signal [12]: 6.53 upbm affinity estimate (log intensity, higher = more binding, comparable within an allelic series)
binding signal [15]: 6.41 upbm affinity estimate (log intensity, higher = more binding, comparable within an allelic series)
binding signal [18]: 6.48 upbm affinity estimate (log intensity, higher = more binding, comparable within an allelic series)

GCCAGCGA
binding signal [1]: 6.34 upbm affinity estimate (log intensity, higher = more binding, comparable within an allelic series)
binding signal [6]: 6.55 upbm affinity estimate (log intensity, higher = more binding, comparable within an allelic series)
binding signal [12]: 6.49 upbm affinity estimate (log intensity, higher = more binding, comparable within an allelic series)
binding signal [15]: 6.48 upbm affinity estimate (log intensity, higher = more binding, comparable within an allelic series)
binding signal [18]: 6.56 upbm affinity estimate (log intensity, higher = more binding, comparable within an allelic series)

GCCCCCCA
binding signal [1]: 6.24 upbm affinity estimate (log intensity, higher = more binding, comparable within an allelic series)
binding signal [6]: 6.28 upbm affinity estimate (log intensity, higher = more binding, comparable within an allelic series)
binding signal [12]: 6.41 upbm affinity estimate (log intensity, higher = more binding, comparable within an allelic series)
binding signal [15]: 6.34 upbm affinity estimate (log intensity, higher = more binding, comparable within an allelic series)
binding signal [18]: 6.4 upbm affinity estimate (log intensity, higher = more binding, comparable within an allelic series)

CCAGCGCA
binding signal [1]: 6.46 upbm affinity estimate (log intensity, higher = more binding, comparable within an allelic series)
binding signal [6]: 6.4 upbm affinity estimate (log intensity, higher = more binding, comparable within an allelic series)
binding signal [7]: 9.46 upbm affinity estimate (log intensity, higher = more binding, comparable within an allelic series)
binding signal [12]: 6.49 upbm affinity estimate (log intensity, higher = more binding, comparable within an allelic series)
binding signal [15]: 6.38 upbm affinity estimate (log intensity, higher = more binding, comparable within an allelic series)
binding signal [17]: 9.44 upbm affinity estimate (log intensity, higher = more binding, comparable within an allelic series)
binding signal [18]: 6.38 upbm affinity estimate (log intensity, higher = more binding, comparable within an allelic series)

CCCGGCTC
binding signal [1]: 6.39 upbm affinity estimate (log intensity, higher = more binding, comparable within an allelic series)
binding signal [6]: 6.47 upbm affinity estimate (log intensity, higher = more binding, comparable within an allelic series)
binding signal [12]: 6.38 upbm affinity estimate (log intensity, higher = more binding, comparable within an allelic series)
binding signal [15]: 6.47 upbm affinity estimate (log intensity, higher = more binding, comparable within an allelic series)
binding signal [18]: 6.5 upbm affinity estimate (log intensity, higher = more binding, comparable within an allelic series)

CAGCCAGG
binding signal [1]: 6.31 upbm affinity estimate (log intensity, higher = more binding, comparable within an allelic series)
binding signal [6]: 6.36 upbm affinity estimate (log intensity, higher = more binding, comparable within an allelic series)
binding signal [12]: 6.38 upbm affinity estimate (log intensity, higher = more binding, comparable within an allelic series)
binding signal [15]: 6.49 upbm affinity estimate (log intensity, higher = more binding, comparable within an allelic series)
binding signal [18]: 6.49 upbm affinity estimate (log intensity, higher = more binding, comparable within an allelic series)

CAGGCGCC
binding signal [1]: 6.55 upbm affinity estimate (log intensity, higher = more binding, comparable within an allelic series)
binding signal [6]: 6.51 upbm affinity estimate (log intensity, higher = more binding, comparable within an allelic series)
binding signal [12]: 6.57 upbm affinity estimate (log intensity, higher = more binding, comparable within an allelic series)
binding signal [15]: 6.52 upbm affinity estimate (log intensity, higher = more binding, comparable within an allelic series)
binding signal [18]: 6.58 upbm affinity estimate (log intensity, higher = more binding, comparable within an allelic series)
